Among all 190,000 compounds or so, about 930 (0.49%) were called active. The list shows a part of the results. Entries with a potency or affinity are not part of this list. A number with no mark means an inactive call.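 The calls were made as follows: active = z-score of insulin promoter reporter brightness in nuclei below -3 at 5 µM, with at least 500 cells counted; inconclusive = wells with under 500 cells, flagged as toxic or sparse; inactive = the rest.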
Assay: insulin promoter down-regulators in MIN6 cells, imaging, high-content screening, mouse beta cells (AID 1628)
Conditions: MIN6 insulin promoter GFP reporter, at 5 µM, active compounds read low
Work on `CCCN(CCC)c1ccc(/C=C/c2ccc3cc(OCC)ccc3n2)cc1` yielded a z-score of 5.3. With `CN(CCCNC(=O)CN1C(=O)CC(C)(C)S(=O)(=O)c2ccccc21)C1CCCCC1` the z-score was 3.03. With `COc1ccc2[nH]cc(CCN3C(=O)CCC3=O)c2c1` the z-score was -5.12 (active). Molecule `CCCSc1nc2sc3c(c2c(=O)[nH]1)CCN(Cc1ccccc1)C3` has a z-score of 7.3. `CCOc1cc(C(=O)OCC(=O)NC(C)c2ccccc2)ccc1OCC(=O)N1CCOCC1` (stereo unspecified) showed a z-score of 2.57. Work on `CCOC(=O)CN1CC23C=CC(O2)C(C(=O)Nc2cc(OC)ccc2OC)C3C1=O` (stereo unspecified) yielded a z-score of 4.17. `Cc1cccc(NC(=O)Nc2ccc(C#N)cc2)n1` gave a z-score of 3.41. With `CCCCN(C)C(=S)Nc1ccsc1C(=O)OC` the z-score was 2.3. `c1ccc(-c2nnc3sc(CN4CCc5ccccc54)cn23)cc1` gave a z-score of -0.03. `N#C/C(=C/c1ccc(N2CCOCC2)o1)c1ccc(Br)cc1` showed a z-score of 10. For `CCOC(=O)C1CCCN(CC(=O)Nc2c(C(=O)OC)[nH]c3ccc(C)cc23)C1` (stereo unspecified), the z-score was -3.29 (active). With `CCN1CC=C2C(C#N)=C(N)C(C#N)(C#N)C(c3cc(Cl)ccc3Cl)C2C1` (stereo unspecified) the z-score was 15.3. With `Cn1c(=O)c(N)c2c3c(c(Br)ccc31)C(=O)c1ccccc1-2` the z-score was 16.9. Work on `CCOc1ccc(CNC(=O)CCn2c(=O)oc3ccccc32)cc1` yielded a z-score of 3.4. For `COc1ccc(C(c2nnnn2Cc2ccccc2)N2CCN(c3nc4ccccc4s3)CC2)cc1` (stereo unspecified), the z-score was -5.01 (active). With `COc1ccc2cc(C(c3nnnn3C(C)(C)C)N3CCc4ccccc4C3)c(=O)[nH]c2c1` (stereo unspecified) the z-score was -5.1 (active). For `O=C(CCl)N(c1ccccc1)C1CCCCC1`, the z-score was -5.83 (active). For `CN(C)c1ccc(/C=N/NC(=O)CN(c2ccccc2Cl)S(C)(=O)=O)cc1Br`, the z-score was 3.57. In the case of `CC1c2nc3ccccc3n2C(CC(=O)NCCCN2CCOCC2)C(=O)N1Cc1ccccc1` (stereo unspecified), the z-score is reported as 2.82. `CCOC(=O)C(C(C)=O)C(c1ccc(OCCC(C)C)cc1)C(C(C)=O)C(=O)OCC` (stereo unspecified) gave a z-score of 0.98. In the case of `O=C(CSc1ccc2ccccc2c1)NCCc1ccc(O)c(O)c1`, the z-score is reported as -3.3 (active). Work on `Nc1c(C(=O)O)sc2nc(-c3ccccc3)cc(-c3ccccc3)c12` yielded a z-score of 4.64. For `CCCOC(=O)c1ccc(NC(=O)c2cc(OC)c(OC)c(OC)c2Br)cc1`, the z-score was -3.3 (active). With `CSC(=Nc1cccc(C)c1)NC#N` the z-score was -5.35 (active). In the case of `O=C(CNC(=O)c1cccc(F)c1)N/N=C/c1cc(Br)ccc1OC(=O)/C=C/c1ccco1`, the z-score is reported as -8.62 (active). For `COC(=O)c1sccc1NC(=O)c1cc(OC)c(OC)c(OC)c1`, the z-score was 3.71. In the case of `O=C(NCCN1CCN(Cc2ccc([N+](=O)[O-])cc2)CC1)C(=O)Nc1ccccc1`, the z-score is reported as -3.53 (active). With `Cc1ccccc1C(=O)Nc1cccc(NC(=O)Cn2cnc3c(=O)n(C)c(=O)n(C)c32)c1` the z-score was -5.95 (active). For `COc1cnc(-c2ccccn2)nc1NC(C)C`, the z-score was -4.73 (active). With `CC(Cc1c[nH]c2ccccc12)C(=O)O` (stereo unspecified) the z-score was 0. In the case of `CCCc1n[nH]c2c1C(=O)C(C(=O)OC)C(C)(C)C2` (stereo unspecified), the z-score is reported as 3.65. With `COc1cc2c3nnc(-c4ccc(F)cc4)c-3cn(Cc3ccc(F)cc3)c2cc1OC` the z-score was 6.06. For `NC(=O)CC[C@@H]1NC(=O)[C@@H]2CCCN2C(=O)c2cc([N+](=O)[O-])cc(I)c2NCCCC[C@@H](C(=O)NC(CC(=O)O)C(N)=O)NC1=O` (stereo partly specified), the z-score was -4.71 (active). `COc1ccc2c(c1OC)C(=O)OC2` showed a z-score of 0.33. For `C=CCn1c(SCCOc2ccc(OC)cc2)nnc1C(C)NC(=O)Cc1ccc(OC)cc1` (stereo unspecified), the z-score was 4.23. In the case of `CCOC(=O)CCNC(=O)CNC(=O)OCc1ccccc1`, the z-score is reported as -4.19 (active). In the case of `CN(C)c1ccc(/C=C/C(O)=C2/C(=O)N(C)C3(C)CC2c2ccccc2O3)cc1` (stereo unspecified), the z-score is reported as 3.04. `CN(C)C(=O)C1C2NC(=S)N(c3cccc(Cl)c3)C1(C)Oc1ccc(Cl)cc12` (stereo unspecified) showed a z-score of 3.51. Work on `Cc1ccc(S(=O)(=O)C(C#N)c2nc3ccccc3nc2N2CCC(C)CC2)cc1` (stereo unspecified) yielded a z-score of 3.75. In the case of `CC(=O)Oc1cc2cccc(OC(C)=O)c(=O)c2c(OC(C)=O)c1OC(C)=O`, the z-score is reported as -0.38. In the case of `O=C(c1ccco1)N1CCN(C(=O)N2c3ccccc3Sc3ccccc32)CC1`, the z-score is reported as -3.22 (active). `Cc1ccc(C(=O)NCCn2c(N)c(C#N)c3nc4ccccc4nc32)cc1` gave a z-score of 4.08. Molecule `COc1cc2cc(C)c3nnc(SCC(=O)Nc4cc(C)on4)n3c2cc1OC` has a z-score of 5.98. Work on `O=C1/C(=C/c2ccc(N3CCCC3)cc2)NC(=S)N1C1CC1` yielded a z-score of 12.6. `CCN1CCN(C2=CC3=CC(=C(C#N)C#N)CCC3CC2)CC1` (stereo unspecified) gave a z-score of 16.6. Work on `N#Cc1ccc(CSc2nnc(NC(=O)c3ccc4ncsc4c3)s2)cc1` yielded a z-score of 4.4. Work on `Cc1cccc2sc(NNC(=O)c3ccc4c(c3)OCCO4)nc12` yielded a z-score of 3.4. `O=C(O)c1cc(-c2ccc(/C=C3/SC(=S)N(Cc4ccccc4)C3=O)o2)ccc1Cl` gave a z-score of 4.28. With `O=C(Nc1nc(-c2ccc3c(c2)OCO3)cs1)c1ccncc1` the z-score was -4.14 (active). `CC(C)C(c1nnnn1C1CCCC1)N1CCOCC1` (stereo unspecified) gave a z-score of 3.02. In the case of `CCC(C)(C(=O)NC1CCCC1)N(C(=O)CNC(C)=O)c1ccccc1` (stereo unspecified), the z-score is reported as 3.46. In the case of `CCCN1C(=O)c2ccccc2NC1c1ccc(C)cc1` (stereo unspecified), the z-score is reported as 2.64. With `CCCCCCCCCCCC(=O)c1c(O)cccc1O` the z-score was -0.04. For `Cc1ccccc1NC(=O)c1cc(C(=O)c2cc(Cl)ccc2O)cn(-c2ccccc2C)c1=O`, the z-score was -3.14 (active). Molecule `CCOC(=O)C1C(=O)C=C(/C=C/c2ccc(N(C)C)cc2)CC1c1ccccc1` (stereo unspecified) has a z-score of 9.81. With `N#C/C(=C\c1ccc(N2CCOCC2)o1)C(=O)NCCc1ccccc1` the z-score was 4.72. In the case of `COc1ccc(/C=C(\C#N)C(=O)OCC(=O)Nc2c(C)cccc2C(C)C)cc1`, the z-score is reported as 3.36. `CCCCC(=O)Nc1ccc2c(c1)nc1n2CCSC1` showed a z-score of 3.16. With `Cc1ccc2nc(C(Cl)(Cl)Cl)nc(N/N=C/c3ccncc3)c2c1` the z-score was 2.39. `CCCN1C(=O)/C(=C/c2c(N3CCNC(=O)C3CC(=O)OCC)nc3c(C)cccn3c2=O)SC1=S` (stereo unspecified) gave a z-score of 12.1. For `Cc1ccc(SCCC(=O)N/N=C/c2ccncc2)cc1`, the z-score was 1.59.
